Several values for one entry are separate records, joined by “and”; a condition that tells them apart may be missing. Equal entries are not always repeated. Results filed as inconclusive are left out. Unmarked numbers belong to inactive results. Calls come from the whole dose curve; as a rule, active = well fitted curve in the direction sought with a large enough effect; inconclusive = small, poorly fitted or top-dose-only effect, or another doubt; inactive = no such curve, though single readings can be large or run the other way.
% is set by controls: 0 for no effect and ±100 for the full control effect.

The nature of the assay: qHTS Assay for Identifying Gametocytocidal Compounds (AID 743244).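 Note: actives lower the fluorescent signal which means gametocytes are killed.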 To be noted: P. falciparum 3D7 stage III-V gametocytes, alamarBlue, 72 h; max response: active compounds read low. In a few lines: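 Compounds are pinned into medium, gametocytes (stage III–V, 3D7, 20,000 cells/well) added, and plates held 72 h at 37 °C in 5% CO2. AlamarBlue follows for 24 h before fluorescence reading.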
In general terms: qHTS replaces the single test concentration by a dilution series.
Turning to `CSCC[C@H](NC(=O)[C@H](Cc1ccc(OS(=O)(=O)O)cc1)NC(=O)[C@@H](N)CC(=O)O)C(=O)NCC(=O)N[C@@H](Cc1c[nH]c2ccccc12)C(=O)N[C@@H](CCSC)C(=O)N[C@@H](CC(=O)O)C(=O)N[C@@H](Cc1ccccc1)C(N)=O`, the max response was -12.2% and 15%.

Regarding `OCC(O)COc1ccc(Cl)cc1` (stereo not given), the max response was 3.94%.

As to `O=C(Nc1ccc(/C=C/c2ccc(NC(=O)c3cc(S(=O)(=O)O)c4cccnc4c3O)cc2S(=O)(=O)O)c(S(=O)(=O)O)c1)c1cc(S(=O)(=O)O)c2cccnc2c1O`, the max response is -6.63%.

In the case of `C[C@H](/C=C/[C@H](C)C(C)(C)O)[C@H]1CC[C@H]2/C(=C/C=C3C[C@@H](O)C[C@H](O)C3)CCC[C@]12C`, the max response is 11.6%.

Regarding `CN=C(NC)NCc1ccccc1`, the max response was 13.1%.

In the case of `NCCCC[C@H](NC(=O)[C@@H]1CCCN1C(=O)[C@@H]1CSSC[C@H](N)C(=O)N[C@@H](Cc2ccccc2)C(=O)N[C@@H](Cc2ccccc2)C(=O)N[C@@H](CCC(N)=O)C(=O)N[C@@H](CC(N)=O)C(=O)N1)C(=O)NCC(N)=O`, the max response is -4.07%.

Regarding `CC(=O)OCC(=O)[C@@]1(O)[C@H](C)C[C@H]2[C@@H]3C[C@H](F)C4=CC(=O)C=C[C@]4(C)[C@H]3[C@@H](O)C[C@@]21C`, the max response was -15.2%.

`CCCCc1cc2c(=O)c(C(=O)OC)c[nH]c2cc1OCc1ccccc1`: the max response is 5.7%.

`CCC(C)(C)OC(=O)N[C@@H](Cc1c[nH]c2ccccc12)C(=O)N[C@@H](CCSC)C(=O)N[C@@H](CC(=O)O)C(=O)N[C@@H](Cc1ccccc1)C(N)=O`: the max response was -0.189%.

Turning to `C1CNCCN1`, the max response was -4.23%.

Take `Cc1c(N)nc(C(CC(N)=O)NCC(N)C(N)=O)nc1C(=O)NC(C(=O)NC(C)C(O)C(C)C(=O)NC(C(=O)NCCc1nc(-c2nc(C(=O)NCCCN[C@@H](C)c3ccccc3)cs2)cs1)C(C)O)C(O[C@@H]1O[C@@H](CO)[C@@H](O)[C@H](O)[C@@H]1O[C@H]1O[C@H](CO)[C@@H](O)[C@H](OC(N)=O)[C@@H]1O)c1cnc[nH]1` (stereo not given in full): the max response is 6.97%.

On to `CCCCCCCCCCCCCCCCCC(=O)OCCO`, for which the max response was -0.219%.

For the compound `O=C(O)[C@@H](O)[C@H](O)[C@H](O)[C@@H](O)C(=O)O` (tested in a mixture with another compound), the max response was 5.9%.

Consider `CC(C)(S)C(=O)N[C@@H](CS)C(=O)O`, for which the max response was -15.4% and 8.89%.

For the compound `CCCC(=O)O[C@]1(C(=O)COC(=O)CC)[C@@H](C)C[C@H]2[C@@H]3CCC4=CC(=O)C=C[C@]4(C)[C@@]3(F)[C@@H](O)C[C@@]21C`, the max response is -15.1%.

Take `CCCCCCCCCCCCCCCC(=O)O[C@@H]1CC(C)=C(/C=C/C(C)=C/C=C/C(C)=C/C=C/C=C(C)/C=C/C=C(C)/C=C/C2=C(C)C[C@@H](OC(=O)CCCCCCCCCCCCCCC)CC2(C)C)C(C)(C)C1`: the max response is 1.34%.

In the case of `CCN1CCCC1CNC(=O)c1cc(S(=O)(=O)CC)ccc1OC` (stereo not given), the max response was -5.69% and 12.8%.

For `COc1ccnc(CS(=O)c2nc3cc(OC(F)F)ccc3[nH]2)c1OC` (stereo not given), the max response is -13.5%.

In the case of `CCC(=O)OCC(=O)[C@@]1(OC(=O)CC)[C@H](C)C[C@H]2[C@@H]3CCC4=CC(=O)C=C[C@]4(C)[C@@]3(F)[C@@H](O)C[C@@]21C`, the max response is -4.58%.

Consider `CNC[C@@H]1CC[C@@H](N)[C@@H](O[C@H]2[C@H](O)[C@@H](O[C@H]3OC[C@](C)(O)[C@H](NC)[C@H]3O)[C@H](N)C[C@@H]2N)O1`, for which the max response was -11.2%.

With `C=C[C@]1(C)C[C@@H](OC(=O)CO)[C@]2(C)[C@H](C)CC[C@]3(CCC(=O)[C@H]32)[C@@H](C)[C@@H]1O`, the max response was 11.6%.

With `CC(=O)O[C@H]1CC[C@@]2(C)C(=CC[C@H]3[C@@H]4CC[C@H](C(C)=O)[C@@]4(C)CC[C@@H]32)C1`, the max response was 3.94%.

For `CC(=O)N[C@@H](C=O)[C@H](O)[C@H](O)[C@@H](O)CO`, the max response is -5.02% and 7.73%.

`Cc1cc(-n2c(=O)[nH]c(=O)n(C)c2=O)ccc1Oc1ccc(S(=O)(=O)C(F)(F)F)cc1`: the max response was -1.23%.

For the compound `Cn1nnnc1SCC1=C(C(=O)O)N2C(=O)[C@@H](NC(=O)[C@H](OC=O)c3ccccc3)[C@H]2SC1`, the max response was 10.2%.

These data come from PubChem BioAssay (NCATS).
